Our source for the composite z-score and z-score values is PubChem BioAssay.

Calls of active or inactive are those of the source.

In test [1] the test system is Plasmodium falciparum Sir2 (PF13_0152, Sir2A). The test can be described thus: Plasmodium falciparum Sir2A binding compounds – biochemical, small-molecule microarray, 635 nm fluorescence, primary screen (AID 1098).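 Also: score merges spot fluorescence intensity with its signal-to-noise ratio.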 Particulars: fluorescence 635 nm, higher = more signal.
A short description of test [2]: probe aDKK1 binding to arrayed compounds – biochemical, biotinylated probe, 635/667 nm fluorescence, primary screen (AID 1099).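 Also: score merges 667nm spot fluorescence with signal to noise across triplicate slides.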 Particulars: small-molecule microarray, higher = more signal.
A short description of test [3]: probe aCHRDL2 binding to arrayed compounds – biochemical, biotinylated probe, 635/667 nm fluorescence, primary screen (AID 1100). Particulars: small-molecule microarray, higher = more signal.
Test [4] is described as follows: change in splice reporter luminescence, either direction, cell-based, HEK293, spliceosome inhibition project, primary screen (AID 1101).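 Also: HEK293 cells carrying a splicing-competent luciferase reporter gene; test concentration not given here.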 Particulars: HEK293 splicing luciferase reporter, 24 h, higher = more signal, called active from +8 up or from −8 down. In general terms: Reporter assays use an easily measured gene product as a stand-in for the process of interest.

Test [5] has as its target Fibroblast growth factor 10 (Homo sapiens) (UniProt O15520). As to the kind of experiment: compounds binding fibroblast growth factor 10 – biochemical, small-molecule microarray, 635 nm fluorescence, primary screen (AID 1102). Particulars: FGF10 binding, fluorescence 635 nm, higher = more signal.
For test [6], the system named is glycogen synthase kinase-3 (GSK3A per assay name; protocol says GSK3B). As to the kind of experiment: compounds binding glycogen synthase kinase-3 – biochemical, small-molecule microarray, 635 nm fluorescence, GSK3A, primary screen (AID 1103). Also: the record names both GSK3A and GSK3B. Particulars: fluorescence 635 nm, higher = more signal.
For test [7], the target named is Epidermal growth factor receptor (Homo sapiens) (UniProt P00533). As to the kind of experiment: compounds binding epidermal growth factor receptor – biochemical, small-molecule microarray, 635 nm fluorescence, primary screen (AID 1104).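 Also: score merges 667 nm emission intensity with spot signal to noise over triplicate slides.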 Particulars: EGFR binding, higher = more signal.
Chain of Epidermal growth factor receptor (Homo sapiens) (P00533 whole entry, looked up): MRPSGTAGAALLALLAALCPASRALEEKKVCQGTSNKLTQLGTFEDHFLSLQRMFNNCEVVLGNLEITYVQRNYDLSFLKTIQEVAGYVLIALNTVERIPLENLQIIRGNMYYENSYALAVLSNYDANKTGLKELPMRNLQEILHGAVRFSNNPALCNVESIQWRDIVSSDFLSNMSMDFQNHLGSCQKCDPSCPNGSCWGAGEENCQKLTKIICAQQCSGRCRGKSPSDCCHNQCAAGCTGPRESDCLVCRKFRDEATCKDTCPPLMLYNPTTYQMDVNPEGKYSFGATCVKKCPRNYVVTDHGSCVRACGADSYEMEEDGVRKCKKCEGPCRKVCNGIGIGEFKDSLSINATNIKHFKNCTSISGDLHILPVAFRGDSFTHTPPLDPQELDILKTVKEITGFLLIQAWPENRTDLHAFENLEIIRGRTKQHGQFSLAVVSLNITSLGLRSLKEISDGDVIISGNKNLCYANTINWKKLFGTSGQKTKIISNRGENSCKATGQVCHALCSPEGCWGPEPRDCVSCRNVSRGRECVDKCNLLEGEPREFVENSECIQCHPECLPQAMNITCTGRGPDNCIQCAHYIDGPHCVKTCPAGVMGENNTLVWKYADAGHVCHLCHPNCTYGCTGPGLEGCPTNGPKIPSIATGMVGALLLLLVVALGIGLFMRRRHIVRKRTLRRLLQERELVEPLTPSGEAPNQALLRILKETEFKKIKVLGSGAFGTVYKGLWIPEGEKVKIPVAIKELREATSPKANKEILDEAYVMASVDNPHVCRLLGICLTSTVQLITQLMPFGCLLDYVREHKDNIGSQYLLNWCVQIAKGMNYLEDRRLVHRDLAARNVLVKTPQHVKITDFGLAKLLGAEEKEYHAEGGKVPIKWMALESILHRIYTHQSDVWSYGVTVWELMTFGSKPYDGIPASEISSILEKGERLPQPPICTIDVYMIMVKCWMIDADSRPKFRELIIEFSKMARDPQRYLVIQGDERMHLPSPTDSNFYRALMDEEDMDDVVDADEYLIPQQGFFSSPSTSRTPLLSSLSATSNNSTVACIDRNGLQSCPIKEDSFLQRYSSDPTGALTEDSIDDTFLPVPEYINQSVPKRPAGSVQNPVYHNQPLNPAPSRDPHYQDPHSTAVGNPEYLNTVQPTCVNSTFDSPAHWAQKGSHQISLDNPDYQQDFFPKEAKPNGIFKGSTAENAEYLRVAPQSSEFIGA
For test [8], the target named is Follistatin-related protein 3 (Homo sapiens) (UniProt O95633). As to the kind of experiment: compounds binding follistatin-related protein 3 – biochemical, small-molecule microarray, 635 nm fluorescence, primary screen (AID 1105).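 Also: score merges emission near 667 nm and signal to noise per printed spot across three slides.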 Particulars: FSTL3 binding, higher = more signal.
Chain of Follistatin-related protein 3 (Homo sapiens) (O95633 whole entry, looked up): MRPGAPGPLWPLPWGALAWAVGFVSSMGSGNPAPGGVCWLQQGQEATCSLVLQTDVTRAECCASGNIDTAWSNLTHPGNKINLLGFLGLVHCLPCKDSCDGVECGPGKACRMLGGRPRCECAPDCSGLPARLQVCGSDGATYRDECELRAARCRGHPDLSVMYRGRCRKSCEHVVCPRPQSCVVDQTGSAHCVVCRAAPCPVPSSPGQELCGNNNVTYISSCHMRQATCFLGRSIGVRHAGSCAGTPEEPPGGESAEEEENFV
The target of test [9] is Dickkopf-related protein 1 (Homo sapiens) (UniProt O94907). As to the kind of experiment: small molecules binding DKK1 protein – biochemical, small-molecule microarray, 635 nm fluorescence scan, primary screen (AID 1106).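 Also: score merges emission near 667 nm with signal to noise over three replicate slides.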 Particulars: higher = more signal.
Chain of Dickkopf-related protein 1 (Homo sapiens) (O94907 whole entry, looked up): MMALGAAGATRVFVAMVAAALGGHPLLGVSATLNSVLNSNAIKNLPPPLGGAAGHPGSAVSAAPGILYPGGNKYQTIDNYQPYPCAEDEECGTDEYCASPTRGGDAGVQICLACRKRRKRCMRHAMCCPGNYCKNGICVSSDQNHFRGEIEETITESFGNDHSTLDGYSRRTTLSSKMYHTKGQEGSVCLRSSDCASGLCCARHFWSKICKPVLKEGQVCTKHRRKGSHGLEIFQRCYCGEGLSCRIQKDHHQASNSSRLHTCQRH
The test system of test [10] is Inhibin beta A chain (activin A). As to the kind of experiment: small molecules binding activin A – biochemical, small-molecule microarray, 635 nm fluorescence scan, primary screen (AID 1107).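 Also: mouse activin A protein probed at 4.33 µg/mL on printed slides; score merges bound-protein fluorescence near 667 nm with spot signal-to-noise.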 Particulars: INHBA, higher = more signal.
In test [11] the test system is Human papillomavirus type 1a protein E7 (residues 44-93). As to the kind of experiment: small molecules binding HPV E7 44-93 – biochemical, small-molecule microarray, residues 44-93, 635 nm fluorescence, primary screen (AID 1108).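 Also: E7 fragment applied at 1 µg/mL in TBST for 1 h at 4 C; score combines spot fluorescence with its signal to noise ratio.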 Particulars: fluorescence 635 nm, higher = more signal.
Test [12] in a line: hepatitis C replication reporter changes, two-sided – Huh7 cells, luciferase reporter, HCV replication inhibitor project, primary screen (AID 1109).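 Also: huh7 hepatoma cells harbouring a luciferase neomycin HCV replicon reporter; luciferase luminescence as measure of HCV replicon replication; test concentration not given here.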 Particulars: Huh7 HCV replicon luciferase reporter, 48 h; higher = more signal.
In test [13] the target is Left-right determination factor 2 (Homo sapiens) (UniProt O00292). The test can be described thus: small molecules binding LEFTY2 protein – biochemical, small-molecule microarray, 635 nm fluorescence scan, primary screen (AID 1110). Particulars: higher = more signal.
Chain of Left-right determination factor 2 (Homo sapiens) (O00292 whole entry, looked up): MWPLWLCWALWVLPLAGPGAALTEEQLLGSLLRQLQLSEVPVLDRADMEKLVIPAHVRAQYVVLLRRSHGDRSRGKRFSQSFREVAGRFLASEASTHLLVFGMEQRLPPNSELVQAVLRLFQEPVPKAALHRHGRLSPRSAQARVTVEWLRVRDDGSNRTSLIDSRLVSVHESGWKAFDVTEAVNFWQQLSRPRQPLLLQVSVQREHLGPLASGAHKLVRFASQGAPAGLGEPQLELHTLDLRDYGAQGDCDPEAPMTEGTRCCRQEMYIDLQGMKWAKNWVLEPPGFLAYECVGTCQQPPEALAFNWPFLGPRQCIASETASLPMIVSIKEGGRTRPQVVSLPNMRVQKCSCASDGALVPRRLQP
Test [14] concerns the target Calmodulin-1 (Homo sapiens) (UniProt P0DP23). As to the kind of experiment: small molecules binding calmodulin-1 with EGTA – biochemical, small-molecule microarray, Cy5-labelled CALM1, profiling panel (AID 1111).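 Also: labelled calmodulin applied in Tris saline Tween buffer holding calcium plus EGTA and DTT.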 Particulars: Cy5-CALM1 binding fluorescence, higher = more signal.
Test [15] has the same target. The test can be described thus: small molecules binding Ca-loaded calmodulin-1 – biochemical, small-molecule microarray, Cy5-labelled CALM1, plus calcium, artefact control for SMM control-protein annotation, profiling panel (AID 1112).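 Also: score merges spot fluorescence with signal to noise from triplicate slides.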 Particulars: Cy5-CALM1 binding fluorescence, higher = more signal.
Test [16] is described as follows: probe aWnt5a binding to arrayed compounds – biochemical, biotinylated probe, 635/667 nm fluorescence, primary screen (AID 1113).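 Also: score merges 667 nm fluorescence intensity with signal-to-noise per printed feature.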 Particulars: small-molecule microarray, higher = more signal.
The nature of test [17]: probe aShh binding to arrayed compounds – biochemical, biotinylated probe, 635/667 nm fluorescence, primary screen (AID 1114).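 Also: probe is biotin-labelled aShh protein from a stem cell growth factor screen; measures binding of labelled protein to compounds printed on the slide; score merges feature fluorescence at 667 nm with signal-to-noise.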 Particulars: small-molecule microarray, higher = more signal.
Test [18] can be described thus: probe aNog binding to arrayed compounds – biochemical, biotinylated probe, 635/667 nm fluorescence, primary screen (AID 1115).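 Also: probe is biotinylated aNog protein used at 0.15 µg/mL for 1 h at 4 C; z-score combines 667 nm fluorescence of each spot with its signal to noise.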 Particulars: small-molecule microarray, higher = more signal.
Test [19] concerns the target Torsin-1A-interacting protein 1 (Homo sapiens) (UniProt Q5JTV8). The test can be described thus: compound microarray binding of lysate hLAP1 – cell lysate, small-molecule microarray, COS7 lysate, 635/667 nm fluorescence, primary screen (AID 1116). Particulars: 635 nm fluorescence, higher = more signal.
Test [20] concerns the target Alpha-bungarotoxin (Bungarus multicinctus) (UniProt P60615). As to the kind of experiment: compounds binding labelled alpha-BTX control protein – biochemical, small-molecule microarray, Alexa647 label, 635/667 nm fluorescence, artefact control for SMM control protein annotation, profiling panel (AID 1117). Particulars: alpha-BTX-A647 binding fluorescence, higher = more signal.

Chain of Torsin-1A-interacting protein 1 (Homo sapiens) (Q5JTV8 whole entry, looked up): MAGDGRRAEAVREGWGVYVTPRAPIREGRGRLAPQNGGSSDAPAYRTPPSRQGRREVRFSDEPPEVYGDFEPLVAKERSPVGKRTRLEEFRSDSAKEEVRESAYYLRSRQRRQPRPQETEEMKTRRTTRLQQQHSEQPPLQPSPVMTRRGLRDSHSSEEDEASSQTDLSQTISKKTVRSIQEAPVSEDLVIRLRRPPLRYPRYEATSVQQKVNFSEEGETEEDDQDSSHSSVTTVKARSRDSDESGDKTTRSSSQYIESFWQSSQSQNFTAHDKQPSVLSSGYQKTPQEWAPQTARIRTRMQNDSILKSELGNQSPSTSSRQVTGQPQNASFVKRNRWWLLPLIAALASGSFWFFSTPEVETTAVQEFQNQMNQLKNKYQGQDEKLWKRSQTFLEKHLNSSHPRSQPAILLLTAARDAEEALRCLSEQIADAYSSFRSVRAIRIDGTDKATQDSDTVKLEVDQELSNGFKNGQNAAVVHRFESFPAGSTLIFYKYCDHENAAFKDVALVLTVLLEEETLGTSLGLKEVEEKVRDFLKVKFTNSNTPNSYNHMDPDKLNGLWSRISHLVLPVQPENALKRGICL
Chain of Alpha-bungarotoxin (Bungarus multicinctus) (P60615 whole entry, looked up): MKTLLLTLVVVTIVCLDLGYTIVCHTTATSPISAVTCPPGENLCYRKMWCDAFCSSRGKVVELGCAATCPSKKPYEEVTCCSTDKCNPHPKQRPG
Chain of Fibroblast growth factor 10 (Homo sapiens) (O15520 whole entry, looked up): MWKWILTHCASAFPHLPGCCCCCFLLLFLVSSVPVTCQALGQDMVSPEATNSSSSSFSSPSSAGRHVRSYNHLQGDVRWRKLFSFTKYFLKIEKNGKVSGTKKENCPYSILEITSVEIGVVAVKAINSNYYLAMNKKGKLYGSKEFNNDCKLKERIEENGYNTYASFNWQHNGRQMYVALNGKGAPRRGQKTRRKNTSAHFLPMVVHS

Regarding `CCOC(=O)C[C@H]1[C@H](OC(=O)c2ccc(C(=O)c3ccccc3)cc2)[C@@H](NC(=O)c2ccc3ccccc3n2)c2cc(OCCCO)ccc2N1C(=O)c1ccccc1`, the composite z-score in test [1] was 0.772; in [2], 0.177; in test [3], 0.628; in test [5] it was 0.719; in test [6], 1.28; in [7], -0.278. The composite z-score in [8] was 0.806; in test [9] it was 0.271; in test [10], -0.177; in [11] it was 0.997; in test [13], -0.538; in test [14] it was 1.47. Besides, the composite z-score in [15] was 0.202; in test [16] it was 0.0079; in test [17] it was 0.308; in test [18], 0.217; in test [19], 0.164; in test [20] it was 1.05. Also, the z-score in test [4] is 0.305 (inactive); in test [12] it was -1.63.
In the case of `C=CCNC(=O)[C@@H]1[C@H]2C(=O)O[C@H](c3ccccc3)[C@H](c3ccccc3)N2[C@H](c2ccccc2OCCO)[C@@]12C(=O)N(C(=O)OCCOC)c1ccccc12`, the composite z-score in [1] was 1.54; in [2] it was -0.0073; in test [3], -0.0387; in test [5] it was 1.27; in [6], 1.33; in test [7], 0.828. Further, the composite z-score in test [8] stood at 1.44; in test [9], 0.825; in [10] it was 0.843; in [11], 1.43; in test [13] it was 0.877; in [14], 0.926. For the same compound, the composite z-score was -0.464 in test [15]; 0.132 in test [16]; 0.126 in test [17]; -0.331 in test [18]; 0.784 in test [19]; 1.25 in test [20]. The z-score in [4] was -0.108 (inactive); in test [12] it was -2.64.
Consider `CCCC[C@@H]1C[C@H]1[C@@H](NC(=O)c1ccco1)c1ccccc1C(F)(F)F`, for which the composite z-score in test [1] was -0.323; in [2], 2.11; in test [3] it was 1.39; in [5], 0.3; in test [6], -0.291; in test [7] it was -0.127. Besides, the composite z-score is 0.449 in test [8]; -0.316 in [9]; 1.49 in [10]; 0.209 in test [11]; -0.23 in test [13]; 1.75 in test [14]. Also, the composite z-score in test [15] is 1.2; in test [16], 0.948; in [17], 2.6; in test [18] it was 2.94; in test [19] it was 0.58; in test [20] it was 1.84. Further, the z-score in test [4] is -0.255 (inactive); in test [12] it was -1.42.
Regarding `NC(=O)NCC#Cc1ccc2c(c1)[C@]1(C(=O)N2)[C@H](c2ccccc2OCCO)N2[C@H](c3ccccc3)[C@H](c3ccccc3)OC(=O)[C@H]2[C@@H]1C(=O)Nc1nc2ccccc2s1`, the composite z-score in test [1] was 0.134; in test [2] it was -0.0335; in test [3], 0.483; in [5] it was 0.271; in test [6], -0.175; in test [7], -0.209. Besides, the composite z-score came to 0.429 in test [8]; 0.0336 in test [9]; 0.52 in test [10]; 1.36 in [11]; 0.0464 in test [13]; 0.873 in [14]. Further, the composite z-score in test [15] was 0.745; in test [16], -0.0944; in test [17], -0.266; in test [18] it was 0.448; in test [19] it was 0.286; in test [20] it was 1.29. Further, the z-score in test [4] was 0.663 (inactive); in test [12] it was -0.809.
For the compound `COC(=O)[C@@]1(Cc2ccc(OC)cc2)[C@@H]2C(=CC(=O)[C@H]2CC(=O)C(=O)N2CCCC2)CN1C(=O)c1ccccc1`, the composite z-score is 0.108 in test [1]; 1.01 in test [2]; 0.918 in test [3]; -0.148 in test [5]; -0.573 in test [6]; 0.351 in [7]. For the same compound, the composite z-score in test [8] is 0.0649; in test [9], -0.69; in test [10], 0.765; in [11], -0.514; in test [13] it was -0.505; in test [14], 0.946. For the same compound, the composite z-score in test [15] was 0.713; in test [16], 0.368; in [17] it was 1.06; in test [18] it was 1.04; in [19], 0.674; in test [20], 0.15. For the same compound, the z-score in test [4] is -2.47 (inactive); in test [12], -1.88.
`C=CCN1C(=O)[C@]2(O[C@H](CCn3cc([C@H](O)c4ccccc4)nn3)[C@@H]([Si](C)(C)c3ccc(OC)cc3)[C@@H]2C)c2ccccc21`: the composite z-score in test [1] is 0.474; in test [2], -0.291; in test [3], 0.414; in test [5], -0.364; in test [6], -0.781; in [7], -1.25. The composite z-score in [8] was -0.581; in test [9], -0.651; in [10], 0.162; in test [11], -1.22; in [13], -0.901; in [14], -0.525. Further, the composite z-score in test [15] was 0.227; in [16], -0.124; in test [17], -0.0146; in [18], -0.223; in test [19] it was -0.252; in test [20], -1.56. In addition, the z-score is 3.39 (inactive) in test [4] and -2.71 in [12].
